Data from PubChem BioAssay (NCI).
The panel holds about 83,000 compounds, 20% with a hit somewhere; the sample as a whole holds those more often.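 Single-concentration screen, 48 h exposure, 96-well plates. Endpoint: percent growth. Below 10 = active.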 Values without a mark were called inactive. The source made the active and inactive calls.

Columns and labels:
Experiment in all cases: NCI-60 one-dose screen, 48 h (100 = growth as untreated, 0 = no growth, -100 = all killed)
Conditions in all cases: 10 µM unless noted
NCI-H23 lung = test system: NCI-H23 lung
NCI-H226 lung = test system: NCI-H226 lung
NCI-H322M lung = test system: NCI-H322M lung
HOP-62 NSCLC = test system: HOP-62 NSCLC
NCI-H460 lung = test system: NCI-H460 lung
HOP-92 NSCLC = test system: HOP-92 NSCLC
NCI-H522 lung = test system: NCI-H522 lung
A549/ATCC NSCLC = test system: A549/ATCC NSCLC
786-0 renal = test system: 786-0 renal
COLO 205 colon = test system: COLO 205 colon

Compound	growth (NCI-H23 lung)	growth (NCI-H226 lung)	growth (NCI-H322M lung)	growth (HOP-62 NSCLC)	growth (NCI-H460 lung)	growth (HOP-92 NSCLC)	growth (NCI-H522 lung)	growth (A549/ATCC NSCLC)	growth (786-0 renal)	growth (COLO 205 colon)
CCOC(=O)C1=C(C)n2nc(CC#N)c(C#N)c2NC1c1ccc(Cl)cc1 (centres undefined)	86.3%	81.8%	91.7%	91.5%	105%	90%	95.4%	104%	106%	103%
C=C1C(=O)O[C@H]2[C@H]1CC/C(C=Nc1c(N)cc(C(F)(F)F)cc1Br)=C\CC[C@@]1(C)O[C@@H]21	30%	38.3%	77.8%	52%	26.7%	-15.5% (active)	-68% (active)	58%	-41.8% (active)	-52.1% (active)
COc1ccc2nc(-c3ccc(Cl)cc3)cc(-c3nnc(SC/C(=N/O)c4ccccc4)o3)c2c1	26.1%	42.7%	67.9%	59.4%	29.6%	60.7%	45.7%	37.3%	24.9%	31.5%
COCCOCCOCc1n(Cc2ccc3ccccc3n2)c2ccccc2[n+]1Cc1ccc2ccccc2n1	12.7%	37.9%	47.4%	20.8%	16.5%	-22.1% (active)	-1.7% (active)	39.4%	77.8%	
CN(C)CSc1nc2ccccc2s1	92.9%	95.1%	94.8%	88%	109%	78.7%	91.5%	101%	95.4%	
COc1ccc(-c2cs/c(=N\N=C\c3ccc(O)cc3O)n2/N=C/c2ccc(O)cc2O)cc1	-28.5% (active)	-30.5% (active)	5.37% (active)	-38.5% (active)	-10.5% (active)	2.31% (active)	-35.6% (active)	-21.5% (active)	6.51% (active)	
Oc1ccc(CNNc2ccnc3c(O)cccc23)c2cccnc12	31.6%	86.7%	47.8%	25.2%	12.3%	54.3%	13%	26.5%	39%	
O=[N+]([O-])c1cccc(CN(Cc2cccc([N+](=O)[O-])c2O)c2ccccc2)c1O	58.4%	83.2%	60.1%	78.4%	80.1%	54.5%	63.9%	71%	51.1%	
c1cc(CNC23CC4CC(CC(C4)C2)C3)cc(C[N+](Cc2cccc(CNC34CC5CC(CC(C5)C3)C4)c2)(Cc2cccc(CNC34CC5CC(CC(C5)C3)C4)c2)Cc2cccc(CNC34CC5CC(CC(C5)C3)C4)c2)c1 (centres undefined)	42.1% [42 µM]	33.5% [42 µM]	37.1% [42 µM]	33.1% [42 µM]	3.83% [42 µM] (active)	32.8% [42 µM]	-56.4% [42 µM] (active)	16.2% [42 µM]	18.3% [42 µM]	
C#C[C@@]1(O)[C@@H](CO)O[C@@H](n2ccc3c(N)ncnc32)[C@@H]1O	-20.7% (active)	-54.4% (active)	14.5%	4.56% (active)	0.612% (active)	-15.8% (active)	-18.4% (active)	-19.4% (active)	4.14% (active)	-55.2% (active)
COc1ccc(C2CC(c3ccc(OC)cc3O)=NN2c2ccc(S(N)(=O)=O)cc2)cc1 (centres undefined)	65.6%	59.9%	59.4%	83.2%	14%	20.7%	34%	21.7%	38.5%	29.5%
Cc1c(Cl)cccc1NC(=O)c1sc2nc3c(cc2c1N)CN(Cc1ccccc1)CC3	66.1%	72.3%	73.1%	38.4%	22%	51.8%	0.814% (active)	58.6%	42.9%	51.5%
COc1ccc2[nH]c(=O)c(/C=C/C(=O)/C=C/c3ccc(O)c(OC)c3)cc2c1	5.43% (active)	36.8%	78.8%	85%	20.1%	98.3%	29%	22.6%	-42.7% (active)	29.6%
NC(=N\N=C\c1ccccc1O)/C(N)=N/N=C/c1ccccc1O	90.9%	96%	80.5%	84.5%	70.1%	76.2%	63.5%	73.6%	85.2%	97.1%
FC(F)(F)c1ccc2c(Nc3cccc(C4CC(c5ccccc5)=NN4c4ccc(Cl)cc4)c3)ccnc2c1 (centres undefined)	61%	68.1%	68.7%	60.2%	59.1%	47.5%	50.2%	72.4%	77.1%	58.1%
C#C[C@@]1(O)[C@@H](CO)O[C@@H](n2cc(I)c3c(N)ncnc32)[C@@H]1O	-14.5% (active)	52.2%	20%	-3.39% (active)	-25.4% (active)	-23.8% (active)	-49.6% (active)	-56.5% (active)	-24.3% (active)	-50.2% (active)
N#Cc1ccc(Oc2ccc3ccc(=O)oc3c2)cc1	101%	102%	111%	102%	103%	67%	105%	109%	95.5%	102%
O=C(Nc1ccc(N=Cc2ccccc2O)cc1)NC1C=c2ccccc2=CC1 (centres undefined)	100%	87.8%	98.6%	101%	108%	109%	93.3%	87.9%	98.2%	117%
Cc1cc(C)cc(Nc2nccc(-c3c(-c4ccc(F)cc4)ncn3C3CCNCC3)n2)c1	43.1%	32.3%	32.2%	25.4%	-5.36% (active)	26.7%	-36.2% (active)	6.65% (active)	11.8%	-66% (active)
COc1ccc(NC(=O)Nc2ccc(Nc3nc(C)cc(Nc4ccc(C)cc4)n3)cc2)cc1	-57.2% (active)	-71.4% (active)	-74.7% (active)	-94.1% (active)	-74.2% (active)	-54.1% (active)	-74.8% (active)	-83% (active)	-93.8% (active)	-78.7% (active)
NC(=O)c1ccc2nc3c(n2c1)C(=O)C(=O)c1ccccc1-3	-38.3% (active)	-49.7% (active)	-98.2% (active)	-87.8% (active)	-50.7% (active)	-80.9% (active)	-48.9% (active)	-43.1% (active)	-99.4% (active)	-69% (active)
c1ccc(-c2n(Cc3ccc4ccccc4n3)cc[n+]2Cc2ccc3ccccc3c2)cc1	2.93% (active)	9.5% (active)	23.6%	16.5%	6.08% (active)	-32.4% (active)	2.04% (active)	45.3%	26.2%	-77.5% (active)
COc1ccc(C2C(c3ccccc3)C(=O)N2c2cc(OC)c(OC)c(OC)c2)cc1I (centres undefined)	24.6%	60.6%	42.9%	24.7%	4.29% (active)	42.5%	-9.3% (active)	16.9%	17.4%	-64.3% (active)
COc1ccc(Nc2nc(SCC(C)C)nc(-c3ccc(F)cc3)c2C#N)cc1	79.1%	75.1%	97%	73.8%	52.4%	77.2%	35.5%	62.5%	60.8%	72.4%
COc1ccc(Sc2[nH]c(C(C)=O)c3ccccc23)cc1	82.6%	69.8%	76.7%	83.7%	20.4%	65.8%	-7.2% (active)	23%	92.2%	-31.2% (active)
CCC1S/C(=N\N=C(/C)c2ccc[nH]2)N(c2ccccc2)C1=O (centres undefined)	98.8%	132%	90.8%	108%	104%	70.5%	27.2%	82.6%	117%	127%
O=C(CCCCCCCCC(=O)Nc1cccc(C2=NCCN2)c1)Nc1cccc(C2=NCCN2)c1	75.8%	101%	105%	102%	93.6%	90.5%	70.3%	96.6%	100%	92.2%
